Test results as given in the supplement of paper PMC10849652.
Of roughly 7,900 targets only a part is listed; those with a hit were picked by preference. About 0.6% of all pairs of compound and target were hits.

Tests used:
Experiment in all cases: log2 fold change, soluble protein after heating vs DMSO (PISA); higher = thermal stabilisation; K562 cells, 10 uM, 30 min; active = over 0.2 and 3.5 SD of the protein, either way, in both replicates (recomputed)
erlotinib = compound: C#Cc1cccc(Nc2ncnc3cc(OCCOC)c(OCCOC)cc23)c1 [erlotinib]
Summary of the method: (§1)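 Soluble protein was quantified by TMTpro 16plex LC-MS/MS after channel sums were equalised. It was obtained as the supernatant after 21,000xg for 90 min from pooled aliquots of K562 cells (2×10^6 cells/mL, 10 μM compound, 30 min) heated for 3 min across 48°C-58°C and extracted in PBS with 0.5% NP-40 at 4°C. Thermal stability values are relative to control samples and come from duplicates. They are given as log2 fold changes.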

[1] = compound: C/C(=N\NC(=O)C1=CC(=CC=C1)S(=O)(=O)N2CCOCC2)/C3=C(C=CC(=C3)Cl)O
Summary of the method: as §1

[2] = compound: C1=CC(=C(C=C1Cl)C2=NC3=NC=CN=C3C(=N2)NC4=CC=NC=C4)F
Summary of the method: as §1

[3] = compound: C1=CC(=CC=C1C2=NC3=C(N2)C=C(C=C3)C(=O)N)OC4=CC=C(C=C4)Cl
Summary of the method: as §1

[4] = compound: C1=CC2=C(C=CC(=C2)/C=C\3/C(=O)NC(=NCC4=CC=CS4)S3)N=C1
Summary of the method: as §1

[5] = compound: C1=CC2=NC=CN=C2C=C1/C=C/3\C(=O)NC(=O)S3
Summary of the method: as §1

[6] = compound: C1=CC=C(C=C1)C2=NC(=C(N2)C3=CC=NC=C3)C4=CC(=C(C=C4)Cl)O
Summary of the method: as §1

[7] = compound: C1=CC=C2C(=C1)C3=NNC4=CC=CC(=C43)C2=O
Summary of the method: as §1

[8] = compound: C1CCN(C1)C(=O)NC2=CC=CC(=C2)NC3=NC=C(C(=N3)NCCC4=CN=CN4)Br
Summary of the method: as §1

[9] = compound: C1CN(CCC1(CC2=CC=C(C=C2)Cl)N)C3=NC=NC4=C3C=CN4
Summary of the method: as §1

IRAK-1-4 Inhibitor I = compound: C1COCCN1CCN2C3=CC=CC=C3N=C2NC(=O)C4=CC(=CC=C4)[N+](=O)[O-] [IRAK-1-4 Inhibitor I]
Summary of the method: as §1

ibrutinib = compound: C=CC(=O)N1CCC[C@@H](n2nc(-c3ccc(Oc4ccccc4)cc3)c3c(N)ncnc32)C1 [ibrutinib]
Summary of the method: as §1

[10] = compound: CC(=O)c1cnc2ccc(-c3cc(Cl)c(O)c(Cl)c3)nc2c1N[C@H]1CC[C@H](CN(C)C)CC1
Summary of the method: as §1

ralimetinib = compound: CC(C)(C)Cn1c(N)nc2ccc(-c3[nH]c(C(C)(C)C)nc3-c3ccc(F)cc3)nc21 [ralimetinib]
Summary of the method: as §1

[11] = compound: CC(C)(O)CC(=O)NCCn1ccc2ncnc(Nc3ccc(Oc4cccc(C(F)(F)F)c4)c(Cl)c3)c21
Summary of the method: as §1

[12] = compound: CC(C)C1=C2N=C(C=C(N2N=C1)NCC3=CC=CC=C3)NCCCCCCN
Summary of the method: as §1

[13] = compound: CC(C)C[C@@H](C=O)NC(=O)[C@H](CC(C)C)NC(=O)[C@H](CC(C)C)NC(=O)OCc1ccccc1
Summary of the method: as §1

pinometostat = compound: CC(C)N(C[C@H]1O[C@@H](n2cnc3c(N)ncnc32)[C@H](O)[C@@H]1O)[C@H]1C[C@@H](CCc2nc3cc(C(C)(C)C)ccc3[nH]2)C1 [pinometostat]
Summary of the method: as §1

[14] = compound: CC1=C(C(CC(=O)N1)C2=CC=C(C=C2)C(F)(F)F)C(=O)NC3=C(C=C4C(=C3)C=NN4)F
Summary of the method: as §1

[15] = compound: CC1=C(C2=C(C=C1)C(=O)C3=CC=CC=C3N2CCCN)C
Summary of the method: as §1

Measured: log2 fold change

SLC7A6OS (UniProt Q96CW6)
Sequence of UniProt Q96CW6 (Q96CW6 whole entry, looked up): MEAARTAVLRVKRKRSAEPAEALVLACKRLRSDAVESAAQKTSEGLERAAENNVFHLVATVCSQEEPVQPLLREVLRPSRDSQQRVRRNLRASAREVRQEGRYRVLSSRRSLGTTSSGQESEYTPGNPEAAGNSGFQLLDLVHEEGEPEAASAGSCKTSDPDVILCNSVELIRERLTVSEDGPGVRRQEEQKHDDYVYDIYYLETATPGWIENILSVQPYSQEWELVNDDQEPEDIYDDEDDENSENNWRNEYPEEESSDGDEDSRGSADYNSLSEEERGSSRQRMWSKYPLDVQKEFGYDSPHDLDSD
active: pinometostat 0.273
inactive: erlotinib -0.015 | [1] 0.018 | [2] 0.035 | [3] -0.039 | [4] 0.007 | [5] 0.042 | [6] 0.045 | [7] -0.025 | [8] -0.015 | [9] 0.022 | IRAK-1-4 Inhibitor I 0.018 | ibrutinib -0.027 | [10] 0.046 | ralimetinib 0.134 | [11] -0.032 | [12] 0.045 | [13] -0.019 | [14] 0.014 | [15] -0.199

SNRPD3 (UniProt P62318)
Sequence of UniProt P62318 (P62318 whole entry, looked up): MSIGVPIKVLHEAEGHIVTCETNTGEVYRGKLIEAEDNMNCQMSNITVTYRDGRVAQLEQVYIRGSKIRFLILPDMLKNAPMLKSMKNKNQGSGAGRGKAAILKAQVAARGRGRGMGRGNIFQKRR
inactive: erlotinib -0.019 | [1] -0.02 | [2] -0.04 | [3] -0.038 | [4] 0.012 | [5] 0.079 | [6] -0.113 | [7] -0.076 | [8] 0.068 | [9] -0.012 | IRAK-1-4 Inhibitor I 0.002 | ibrutinib -0.006 | [10] 0.067 | ralimetinib -0.022 | [11] 0.208 | [12] 0.162 | [13] 0.017 | pinometostat 0.027 | [14] -0.008 | [15] 0.022

TBK1 (UniProt Q9UHD2)
inactive: erlotinib -0.042 | [1] 0.009 | [2] 0.003 | [3] -0.048 | [4] 0.044 | [5] 0.026 | [6] -0.082 | [7] 0.009 | [8] 0.029 | [9] -0.105 | IRAK-1-4 Inhibitor I -0.046 | ibrutinib -0.019 | [10] -0.162 | ralimetinib 0.024 | [11] -0.067 | [12] -0.208 | [13] 0.046 | pinometostat 0.087 | [14] 0.028 | [15] -0.091

STOM (UniProt P27105)
Sequence of UniProt P27105 (P27105 whole entry, looked up): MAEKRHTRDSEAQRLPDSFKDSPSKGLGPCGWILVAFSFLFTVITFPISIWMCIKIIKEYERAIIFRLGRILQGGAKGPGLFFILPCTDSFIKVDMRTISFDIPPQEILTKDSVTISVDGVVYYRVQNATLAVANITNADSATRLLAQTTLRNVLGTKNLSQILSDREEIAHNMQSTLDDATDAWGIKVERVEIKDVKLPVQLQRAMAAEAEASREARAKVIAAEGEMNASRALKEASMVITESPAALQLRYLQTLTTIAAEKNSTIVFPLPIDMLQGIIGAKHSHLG
inactive: erlotinib -0.027 | [1] -0.087 | [2] -0.011 | [3] 0.1 | [4] 0.054 | [5] 0.04 | [6] -0.188 | [7] -0.038 | [8] 0.004 | [9] -0.079 | IRAK-1-4 Inhibitor I -0.039 | ibrutinib 0.019 | [10] -0.018 | ralimetinib -0.054 | [11] 0.004 | [12] -0.064 | [13] 0.14 | pinometostat 0.028 | [14] 0.014 | [15] 0.039

SMARCAD1 isoform 2 (UniProt Q9H4L7)
Sequence of UniProt Q9H4L7 (Q9H4L7 whole entry, looked up): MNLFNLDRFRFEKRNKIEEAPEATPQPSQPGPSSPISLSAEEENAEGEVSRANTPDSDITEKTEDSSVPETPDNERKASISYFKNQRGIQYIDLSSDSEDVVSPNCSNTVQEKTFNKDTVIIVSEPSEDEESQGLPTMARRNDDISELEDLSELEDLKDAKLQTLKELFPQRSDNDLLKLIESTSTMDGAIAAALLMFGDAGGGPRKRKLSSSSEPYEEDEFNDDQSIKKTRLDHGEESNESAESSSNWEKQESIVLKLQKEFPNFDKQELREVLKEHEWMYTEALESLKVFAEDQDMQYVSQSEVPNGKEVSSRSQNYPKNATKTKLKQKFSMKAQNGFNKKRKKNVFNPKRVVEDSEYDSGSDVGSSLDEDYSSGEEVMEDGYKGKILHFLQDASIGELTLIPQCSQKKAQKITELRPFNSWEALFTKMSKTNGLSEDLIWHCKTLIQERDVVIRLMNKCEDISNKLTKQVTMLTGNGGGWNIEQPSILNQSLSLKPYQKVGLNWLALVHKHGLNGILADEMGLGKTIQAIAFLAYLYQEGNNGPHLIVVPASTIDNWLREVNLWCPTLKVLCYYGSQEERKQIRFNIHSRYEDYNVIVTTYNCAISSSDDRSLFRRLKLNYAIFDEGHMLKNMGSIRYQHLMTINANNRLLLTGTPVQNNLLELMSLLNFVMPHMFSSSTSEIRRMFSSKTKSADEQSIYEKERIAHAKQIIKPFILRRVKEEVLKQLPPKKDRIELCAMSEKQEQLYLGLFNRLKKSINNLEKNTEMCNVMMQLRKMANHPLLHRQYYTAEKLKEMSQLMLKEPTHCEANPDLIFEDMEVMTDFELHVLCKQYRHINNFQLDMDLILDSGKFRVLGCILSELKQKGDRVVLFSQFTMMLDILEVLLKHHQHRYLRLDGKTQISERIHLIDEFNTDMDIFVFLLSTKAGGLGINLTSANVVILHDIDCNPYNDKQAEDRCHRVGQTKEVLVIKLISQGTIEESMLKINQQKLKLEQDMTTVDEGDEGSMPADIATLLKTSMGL
inactive: erlotinib 0.089 | [1] 0.052 | [2] 0.071 | [3] 0.007 | [4] 0.05 | [5] -0.026 | [6] 0.025 | [7] 0.022 | [8] -0.02 | [9] -0.052 | IRAK-1-4 Inhibitor I -0.031 | ibrutinib -0.016 | [10] 0.014 | ralimetinib -0.009 | [11] -0.201 | [12] -0.2 | [13] 0.029 | pinometostat -0.003 | [14] -0.007 | [15] 0.144

SRSF10 (UniProt O75494)
inactive: erlotinib 0.004 | [1] -0.284 | [3] 0.035 | [4] -0.044 | [5] 0.048 | [6] -0.148 | [7] -0.022 | [8] 0.063 | [9] -0.135 | IRAK-1-4 Inhibitor I -0.179 | ibrutinib 0.07 | [10] -0.047 | ralimetinib 0.185 | [11] 0.218 | [12] 0.002 | [13] 0.102 | pinometostat 0.418 | [14] 0.205 | [15] -0.396
active: [2] -0.701

SPECC1 (UniProt Q5M775)
Sequence of UniProt Q5M775 (Q5M775 whole entry, looked up): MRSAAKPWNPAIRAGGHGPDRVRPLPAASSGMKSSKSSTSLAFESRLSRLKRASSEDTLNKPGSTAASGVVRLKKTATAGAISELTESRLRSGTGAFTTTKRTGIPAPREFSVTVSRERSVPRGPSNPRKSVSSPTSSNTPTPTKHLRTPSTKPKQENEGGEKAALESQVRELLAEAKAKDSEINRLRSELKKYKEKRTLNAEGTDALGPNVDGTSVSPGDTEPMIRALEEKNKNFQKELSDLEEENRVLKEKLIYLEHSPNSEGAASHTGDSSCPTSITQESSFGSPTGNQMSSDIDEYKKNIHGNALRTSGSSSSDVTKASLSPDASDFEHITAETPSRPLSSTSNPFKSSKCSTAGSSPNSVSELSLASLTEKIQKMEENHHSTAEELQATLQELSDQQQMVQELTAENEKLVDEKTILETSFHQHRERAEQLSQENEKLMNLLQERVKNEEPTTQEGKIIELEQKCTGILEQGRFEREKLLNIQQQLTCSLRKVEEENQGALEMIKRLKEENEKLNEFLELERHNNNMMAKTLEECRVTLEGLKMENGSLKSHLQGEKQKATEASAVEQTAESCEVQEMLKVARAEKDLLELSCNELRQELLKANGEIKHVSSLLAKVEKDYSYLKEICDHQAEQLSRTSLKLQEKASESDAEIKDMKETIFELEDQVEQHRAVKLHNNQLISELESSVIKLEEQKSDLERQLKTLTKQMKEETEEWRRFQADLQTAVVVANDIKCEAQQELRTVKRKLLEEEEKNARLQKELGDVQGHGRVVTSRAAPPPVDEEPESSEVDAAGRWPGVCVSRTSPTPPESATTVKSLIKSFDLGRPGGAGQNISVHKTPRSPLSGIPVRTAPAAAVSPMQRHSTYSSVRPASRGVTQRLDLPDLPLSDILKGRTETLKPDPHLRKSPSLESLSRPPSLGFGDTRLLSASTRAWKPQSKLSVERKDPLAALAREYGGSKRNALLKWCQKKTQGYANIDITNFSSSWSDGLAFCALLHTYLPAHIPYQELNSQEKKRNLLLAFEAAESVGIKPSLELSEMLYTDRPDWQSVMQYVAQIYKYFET
inactive: erlotinib 0.044 | [1] -0.002 | [2] 0.022 | [3] 0 | [4] 0.056 | [5] 0.02 | [6] -0.208 | [7] -0.023 | [8] 0.026 | [9] 0.012 | IRAK-1-4 Inhibitor I 0.01 | ibrutinib -0.068 | [10] -0.035 | ralimetinib -0.107 | [11] 0.025 | [12] 0.08 | [13] 0.003 | pinometostat -0.25 | [14] 0.048 | [15] -0.01

STK25 (UniProt O00506)
Sequence of UniProt O00506 (O00506 whole entry, looked up): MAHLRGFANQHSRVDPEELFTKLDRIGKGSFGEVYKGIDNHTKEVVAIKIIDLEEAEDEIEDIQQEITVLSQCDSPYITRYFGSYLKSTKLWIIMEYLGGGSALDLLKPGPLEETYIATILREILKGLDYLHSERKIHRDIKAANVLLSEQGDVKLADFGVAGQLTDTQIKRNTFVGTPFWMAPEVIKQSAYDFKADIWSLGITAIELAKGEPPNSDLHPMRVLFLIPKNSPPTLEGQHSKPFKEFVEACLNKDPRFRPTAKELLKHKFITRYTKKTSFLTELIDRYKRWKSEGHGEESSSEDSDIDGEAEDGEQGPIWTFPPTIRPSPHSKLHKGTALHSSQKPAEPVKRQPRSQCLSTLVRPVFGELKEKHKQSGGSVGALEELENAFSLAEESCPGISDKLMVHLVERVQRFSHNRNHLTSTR
inactive: erlotinib 0.081 | [1] 0.011 | [2] 0.062 | [3] -0.009 | [4] 0.021 | [5] 0.041 | [6] -0.025 | [7] -0.007 | [8] 0.026 | [9] 0.011 | IRAK-1-4 Inhibitor I 0.051 | ibrutinib -0.067 | [10] 0 | ralimetinib 0.015 | [11] -0.039 | [12] -0.02 | [13] 0.066 | pinometostat 0.034 | [14] -0.015 | [15] 0.08

SPTBN4 (UniProt Q9H254)
inactive: erlotinib 0.29 | [1] 0 | [2] -0.045 | [3] 0.078 | [4] 0.066 | [5] -0.027 | [6] 0.035 | [7] 0.061 | [8] 0.066 | [9] -0.05 | IRAK-1-4 Inhibitor I -0.008 | ibrutinib 0.1 | [10] -0.06 | ralimetinib -0.032 | [11] -0.025 | [13] -0.07 | pinometostat -0.007 | [14] 0.024 | [15] -0.016
active: [12] -0.671

SSX2 (UniProt Q16385)
Sequence of UniProt Q16385 (Q16385 whole entry, looked up): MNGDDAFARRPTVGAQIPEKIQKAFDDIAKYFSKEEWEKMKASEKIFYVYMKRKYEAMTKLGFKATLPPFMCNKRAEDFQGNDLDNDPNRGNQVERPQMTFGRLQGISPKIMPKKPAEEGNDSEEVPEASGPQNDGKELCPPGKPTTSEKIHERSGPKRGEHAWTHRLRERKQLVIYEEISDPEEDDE
active: [15] -1.33
inactive: erlotinib -0.068 | [1] -0.078 | [2] -0.023 | [3] 0.038 | [4] 0.175 | [5] 0.044 | [6] -0.032 | [7] -0.035 | [8] -0.022 | [9] -0.004 | IRAK-1-4 Inhibitor I -0.038 | ibrutinib -0.004 | [10] -0.006 | ralimetinib -0.03 | [11] 0.022 | [12] -0.044 | [13] 0.123 | pinometostat -0.065 | [14] 0.021

STXBP5 (UniProt Q5T5C0)
Sequence of UniProt Q5T5C0 (Q5T5C0 whole entry, looked up): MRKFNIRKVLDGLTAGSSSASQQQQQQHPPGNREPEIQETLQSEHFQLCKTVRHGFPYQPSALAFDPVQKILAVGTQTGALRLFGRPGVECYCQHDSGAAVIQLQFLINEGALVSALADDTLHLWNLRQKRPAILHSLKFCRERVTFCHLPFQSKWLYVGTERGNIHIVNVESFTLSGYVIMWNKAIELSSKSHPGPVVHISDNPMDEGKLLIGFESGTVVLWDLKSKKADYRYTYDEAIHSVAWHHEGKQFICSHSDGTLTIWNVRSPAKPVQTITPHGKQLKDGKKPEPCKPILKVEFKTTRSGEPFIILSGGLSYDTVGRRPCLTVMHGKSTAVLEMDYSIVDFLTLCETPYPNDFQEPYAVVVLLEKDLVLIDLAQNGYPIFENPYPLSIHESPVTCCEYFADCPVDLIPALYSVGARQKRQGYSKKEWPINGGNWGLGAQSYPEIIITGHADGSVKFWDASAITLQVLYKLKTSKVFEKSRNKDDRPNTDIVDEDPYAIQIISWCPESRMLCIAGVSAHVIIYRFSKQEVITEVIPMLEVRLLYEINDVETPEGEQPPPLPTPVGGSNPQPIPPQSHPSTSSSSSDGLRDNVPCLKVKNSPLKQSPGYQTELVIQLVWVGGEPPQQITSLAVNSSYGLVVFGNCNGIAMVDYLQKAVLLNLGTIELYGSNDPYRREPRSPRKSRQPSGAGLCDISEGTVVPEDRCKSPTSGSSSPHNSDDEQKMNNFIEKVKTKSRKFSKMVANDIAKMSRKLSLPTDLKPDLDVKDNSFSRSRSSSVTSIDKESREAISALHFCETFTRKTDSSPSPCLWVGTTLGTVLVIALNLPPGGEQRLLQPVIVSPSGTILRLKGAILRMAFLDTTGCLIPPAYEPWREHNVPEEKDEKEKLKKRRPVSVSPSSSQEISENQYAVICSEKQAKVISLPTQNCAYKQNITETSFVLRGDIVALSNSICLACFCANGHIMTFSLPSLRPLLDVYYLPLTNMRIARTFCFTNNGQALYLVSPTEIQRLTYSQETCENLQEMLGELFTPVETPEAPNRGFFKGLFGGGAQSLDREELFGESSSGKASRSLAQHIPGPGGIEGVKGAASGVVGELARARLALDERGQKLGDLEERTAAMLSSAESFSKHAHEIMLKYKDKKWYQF
inactive: erlotinib 0.028 | [1] 0.039 | [2] 0.097 | [3] 0.018 | [4] 0.094 | [5] 0.026 | [6] 0.036 | [7] -0.015 | [8] -0.014 | [9] 0.011 | IRAK-1-4 Inhibitor I -0.025 | ibrutinib -0.037 | [10] -0.073 | ralimetinib 0.029 | [11] -0.038 | [12] -0.107 | [13] -0.049 | pinometostat 0.025 | [14] 0.018 | [15] 0.048

TCERG1 (UniProt O14776)
inactive: erlotinib 0.072 | [1] 0.154 | [2] 0.152 | [3] -0.017 | [4] 0.067 | [5] -0.022 | [6] 0.015 | [7] 0.027 | [8] -0.104 | [9] -0.029 | IRAK-1-4 Inhibitor I -0.062 | ibrutinib -0.073 | [10] -0.065 | ralimetinib -0.035 | [11] -0.172 | [12] -0.086 | [13] -0.041 | pinometostat -0.039 | [14] -0.016 | [15] 0.062

SRSF2 (UniProt Q01130)
inactive: erlotinib -0.003 | [1] -0.034 | [2] -0.13 | [3] 0.02 | [4] -0.029 | [5] -0.032 | [6] -0.038 | [7] -0.032 | [8] 0.041 | [9] -0.027 | IRAK-1-4 Inhibitor I -0.069 | ibrutinib 0.016 | [10] -0.073 | ralimetinib 0.01 | [11] 0.055 | [12] 0.03 | [13] 0.09 | pinometostat 0.022 | [14] 0.02 | [15] -0.02

SLC25A42 (UniProt Q86VD7)
Sequence of UniProt Q86VD7 (Q86VD7 whole entry, looked up): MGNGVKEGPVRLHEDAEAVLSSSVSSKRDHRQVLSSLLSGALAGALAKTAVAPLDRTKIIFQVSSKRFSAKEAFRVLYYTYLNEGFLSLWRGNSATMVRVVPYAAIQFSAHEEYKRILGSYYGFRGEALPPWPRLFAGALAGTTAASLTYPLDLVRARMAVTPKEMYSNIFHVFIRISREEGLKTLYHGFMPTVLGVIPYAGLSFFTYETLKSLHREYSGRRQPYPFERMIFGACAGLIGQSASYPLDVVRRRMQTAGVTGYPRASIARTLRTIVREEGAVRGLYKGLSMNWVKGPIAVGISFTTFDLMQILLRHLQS
inactive: erlotinib 0.08 | [1] 0.01 | [2] 0.089 | [3] 0.01 | [4] -0.032 | [5] -0.026 | [6] 0.079 | [7] -0.137 | [8] -0.086 | [9] 0.066 | IRAK-1-4 Inhibitor I 0.034 | ibrutinib 0.045 | [10] -0.002 | ralimetinib 0.041 | [11] 0.015 | [12] 0.014 | [13] -0.037 | pinometostat -0.027 | [14] -0.045 | [15] 0.077

SSR3 isoform 2 (UniProt Q9UNL2)
inactive: erlotinib 0.019 | [1] 0.054 | [2] -0.013 | [3] -0.003 | [4] -0.187 | [5] 0.037 | [6] 0.006 | [7] 0.028 | [8] -0.119 | [9] -0.011 | IRAK-1-4 Inhibitor I 0.158 | ibrutinib 0.029 | [10] 0.132 | ralimetinib 0.06 | [11] 0.031 | [12] 0.01 | [13] -0.049 | pinometostat -0.134 | [14] 0.036 | [15] -0.022

SLC29A3 (UniProt Q9BZD2)
inactive: erlotinib 0.155 | [1] 0.024 | [2] 0.028 | [3] 0.043 | [4] 0.042 | [5] 0.098 | [6] 0.064 | [7] 0 | [8] 0.074 | [9] 0.052 | IRAK-1-4 Inhibitor I 0.01 | ibrutinib 0.064 | [10] 0.04 | ralimetinib -0.025 | [11] 0.088 | [12] -0.283 | [13] 0.011 | pinometostat 0.02 | [14] -0.046 | [15] -0.148
